Reference: the supplement of paper PMC4466140

Columns and labels:
Experiment in all cases: SPOT peptide array binding signal intensity (averaged, normalized) (arbitrary units (background-subtracted, floor 0; scale differs between SH3 domains)); higher = stronger binding of the SH3 domain to the peptide
CaNbp2 = target: CaNbp2
In short: (§1)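 E. coli BL21(DE3) was used to express GST-fused SH3 domains from four yeast species, which were then purified on glutathione Sepharose. These were incubated at 10 μg/ml in TBS-based blocking buffer overnight at 4°C on cellulose membranes carrying synthetic 15-mer peptides, in which cysteines were replaced by serines. Binding signal is the replicate average of normalized, background-subtracted spot intensity, in arbitrary units that differ between domains.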

CaRvs167 = target: CaRvs167
In short: as §1

CaRvs167-3 = target: CaRvs167-3
In short: as §1

CaSho1 = target: CaSho1
In short: as §1

CaSla1-D1-D2 = target: CaSla1-D1-D2
In short: as §1

CaSla1-D3 = target: CaSla1-D3
In short: as §1

ScAbp1 = target: ScAbp1
In short: as §1

ScBbc1 = target: ScBbc1
In short: as §1

ScBem1-D1 = target: ScBem1-D1
In short: as §1

ScBzz1-D1 = target: ScBzz1-D1
In short: as §1

ScBzz1-D2 = target: ScBzz1-D2
In short: as §1

ScCyk3 = target: ScCyk3
In short: as §1

ScFus1 = target: ScFus1
In short: as §1

ScHof1 = target: ScHof1
In short: as §1

ScHse1 = target: ScHse1
In short: as §1

ScLsb1 = target: ScLsb1
In short: as §1

ScLsb2 = target: ScLsb2
In short: as §1

ScLsb3 = target: ScLsb3
In short: as §1

ScLsb4 = target: ScLsb4
In short: as §1

ScMyo3 = target: ScMyo3
In short: as §1

ScMyo5 = target: ScMyo5
In short: as §1

ScNbp2 = target: ScNbp2
In short: as §1

ScPex13 = target: ScPex13
In short: as §1

ScRvs167 = target: ScRvs167
In short: as §1

ScSho1 = target: ScSho1
In short: as §1

ScSla1-D1-D2 = target: ScSla1-D1-D2
In short: as §1

ScSla1-D3 = target: ScSla1-D3
In short: as §1

SpAbp1-D1 = target: SpAbp1-D1
In short: as §1

SpBbc1 = target: SpBbc1
In short: as §1

SpBzz1-D1 = target: SpBzz1-D1
In short: as §1

SpBzz1-D2 = target: SpBzz1-D2
In short: as §1

SpCyk3 = target: SpCyk3
In short: as §1

SpHof1 = target: SpHof1
In short: as §1

SpHof1-2 = target: SpHof1-2
In short: as §1

SpHof1-3 = target: SpHof1-3
In short: as §1

SpHse1 = target: SpHse1
In short: as §1

SpLsb1 = target: SpLsb1
In short: as §1

SpLsb4 = target: SpLsb4
In short: as §1

SpMyo1 = target: SpMyo1
In short: as §1

SpNbp2 = target: SpNbp2
In short: as §1

SpPex13 = target: SpPex13
In short: as §1

SpRvs167 = target: SpRvs167
In short: as §1

SpSla1-D1-D2 = target: SpSla1-D1-D2
In short: as §1

SpSla1-D3 = target: SpSla1-D3
In short: as §1

AgAbp1 = target: AgAbp1
In short: as §1

AgBbc1 = target: AgBbc1
In short: as §1

AgBem1-D1 = target: AgBem1-D1
In short: as §1

AgBzz1-D1 = target: AgBzz1-D1
In short: as §1

AgBzz1-D2 = target: AgBzz1-D2
In short: as §1

AgCyk3 = target: AgCyk3
In short: as §1

AgFus1 = target: AgFus1
In short: as §1

AgHof1 = target: AgHof1
In short: as §1

AgHse1 = target: AgHse1
In short: as §1

AgLsb1 = target: AgLsb1
In short: as §1

AgLsb4 = target: AgLsb4
In short: as §1

AgMyo5 = target: AgMyo5
In short: as §1

AgNbp2 = target: AgNbp2
In short: as §1

AgRvs167 = target: AgRvs167
In short: as §1

AgSho1 = target: AgSho1
In short: as §1

AgSla1-D1-D2 = target: AgSla1-D1-D2
In short: as §1

AgSla1-D3 = target: AgSla1-D3
In short: as §1

CaAbp1-D1 = target: CaAbp1-D1
In short: as §1

CaAbp1-D2 = target: CaAbp1-D2
In short: as §1

CaBbc1 = target: CaBbc1
In short: as §1

CaBem1-D1 = target: CaBem1-D1
In short: as §1

CaBzz1-D1 = target: CaBzz1-D1
In short: as §1

CaBzz1-D2 = target: CaBzz1-D2
In short: as §1

CaCyk3 = target: CaCyk3
In short: as §1

CaFus1 = target: CaFus1
In short: as §1

CaHof1 = target: CaHof1
In short: as §1

CaHse1 = target: CaHse1
In short: as §1

CaLsb1 = target: CaLsb1
In short: as §1

CaLsb4 = target: CaLsb4
In short: as §1

CaMyo5 = target: CaMyo5
In short: as §1

B1: unnamed (peptide)
chain: PALPSLPPPPLLNVD
SPOT peptide array binding signal intensity (CaNbp2): ≤ 0
SPOT peptide array binding signal intensity (CaRvs167): ≤ 0
SPOT peptide array binding signal intensity (CaRvs167-3): ≤ 0
SPOT peptide array binding signal intensity (CaSho1): 8.5
SPOT peptide array binding signal intensity (CaSla1-D1-D2): ≤ 0
SPOT peptide array binding signal intensity (CaSla1-D3): ≤ 0
SPOT peptide array binding signal intensity (ScAbp1): ≤ 0
SPOT peptide array binding signal intensity (ScBbc1): ≤ 0
SPOT peptide array binding signal intensity (ScBem1-D1): ≤ 0
SPOT peptide array binding signal intensity (ScBzz1-D1): 15.5
SPOT peptide array binding signal intensity (ScBzz1-D2): 10.5
SPOT peptide array binding signal intensity (ScCyk3): ≤ 0
SPOT peptide array binding signal intensity (ScFus1): ≤ 0
SPOT peptide array binding signal intensity (ScHof1): 3250
SPOT peptide array binding signal intensity (ScHse1): 128
SPOT peptide array binding signal intensity (ScLsb1): ≤ 0
SPOT peptide array binding signal intensity (ScLsb2): ≤ 0
SPOT peptide array binding signal intensity (ScLsb3): 6.5
SPOT peptide array binding signal intensity (ScLsb4): ≤ 0
SPOT peptide array binding signal intensity (ScMyo3): 1950
SPOT peptide array binding signal intensity (ScMyo5): 1820
SPOT peptide array binding signal intensity (ScNbp2): ≤ 0
SPOT peptide array binding signal intensity (ScPex13): ≤ 0
SPOT peptide array binding signal intensity (ScRvs167): ≤ 0
SPOT peptide array binding signal intensity (ScSho1): 542
SPOT peptide array binding signal intensity (ScSla1-D1-D2): ≤ 0
SPOT peptide array binding signal intensity (ScSla1-D3): 1.25
SPOT peptide array binding signal intensity (SpAbp1-D1): ≤ 0
SPOT peptide array binding signal intensity (SpBbc1): 1
SPOT peptide array binding signal intensity (SpBzz1-D1): 94
SPOT peptide array binding signal intensity (SpBzz1-D2): 1
SPOT peptide array binding signal intensity (SpCyk3): ≤ 0
SPOT peptide array binding signal intensity (SpHof1): ≤ 0
SPOT peptide array binding signal intensity (SpHof1-2): 1210
SPOT peptide array binding signal intensity (SpHof1-3): 326
SPOT peptide array binding signal intensity (SpHse1): ≤ 0
SPOT peptide array binding signal intensity (SpLsb1): ≤ 0
SPOT peptide array binding signal intensity (SpLsb4): ≤ 0
SPOT peptide array binding signal intensity (SpMyo1): 1260
SPOT peptide array binding signal intensity (SpNbp2): ≤ 0
SPOT peptide array binding signal intensity (SpPex13): ≤ 0
SPOT peptide array binding signal intensity (SpRvs167): 0.5
SPOT peptide array binding signal intensity (SpSla1-D1-D2): ≤ 0
SPOT peptide array binding signal intensity (SpSla1-D3): ≤ 0

B2: unnamed (peptide)
chain: TEVPIPRRPPPPQAA
SPOT peptide array binding signal intensity (AgAbp1): ≤ 0
SPOT peptide array binding signal intensity (AgBbc1): 130
SPOT peptide array binding signal intensity (AgBem1-D1): ≤ 0
SPOT peptide array binding signal intensity (AgBzz1-D1): 8
SPOT peptide array binding signal intensity (AgBzz1-D2): 7.5
SPOT peptide array binding signal intensity (AgCyk3): ≤ 0
SPOT peptide array binding signal intensity (AgFus1): ≤ 0
SPOT peptide array binding signal intensity (AgHof1): ≤ 0
SPOT peptide array binding signal intensity (AgHse1): ≤ 0
SPOT peptide array binding signal intensity (AgLsb1): ≤ 0
SPOT peptide array binding signal intensity (AgLsb4): 23.5
SPOT peptide array binding signal intensity (AgMyo5): 938
SPOT peptide array binding signal intensity (AgNbp2): ≤ 0
SPOT peptide array binding signal intensity (AgRvs167): 2.33
SPOT peptide array binding signal intensity (AgSho1): ≤ 0
SPOT peptide array binding signal intensity (AgSla1-D1-D2): ≤ 0
SPOT peptide array binding signal intensity (AgSla1-D3): 1
SPOT peptide array binding signal intensity (CaAbp1-D1): ≤ 0
SPOT peptide array binding signal intensity (CaAbp1-D2): ≤ 0
SPOT peptide array binding signal intensity (CaBbc1): 768
SPOT peptide array binding signal intensity (CaBem1-D1): ≤ 0
SPOT peptide array binding signal intensity (CaBzz1-D1): 32
SPOT peptide array binding signal intensity (CaBzz1-D2): ≤ 0
SPOT peptide array binding signal intensity (CaCyk3): 20
SPOT peptide array binding signal intensity (CaFus1): ≤ 0
SPOT peptide array binding signal intensity (CaHof1): 1
SPOT peptide array binding signal intensity (CaHse1): ≤ 0
SPOT peptide array binding signal intensity (CaLsb1): 0.5
SPOT peptide array binding signal intensity (CaLsb4): 210
SPOT peptide array binding signal intensity (CaMyo5): 1
SPOT peptide array binding signal intensity (CaNbp2): 204
SPOT peptide array binding signal intensity (CaRvs167): ≤ 0
SPOT peptide array binding signal intensity (CaRvs167-3): 2.75
SPOT peptide array binding signal intensity (CaSho1): ≤ 0
SPOT peptide array binding signal intensity (CaSla1-D1-D2): ≤ 0
SPOT peptide array binding signal intensity (CaSla1-D3): 0.5
SPOT peptide array binding signal intensity (ScAbp1): ≤ 0
SPOT peptide array binding signal intensity (ScBbc1): ≤ 0
SPOT peptide array binding signal intensity (ScBem1-D1): ≤ 0
SPOT peptide array binding signal intensity (ScBzz1-D1): 14
SPOT peptide array binding signal intensity (ScBzz1-D2): 12
SPOT peptide array binding signal intensity (ScCyk3): ≤ 0
SPOT peptide array binding signal intensity (ScFus1): 1
SPOT peptide array binding signal intensity (ScHof1): ≤ 0
SPOT peptide array binding signal intensity (ScHse1): ≤ 0
SPOT peptide array binding signal intensity (ScLsb1): 5
SPOT peptide array binding signal intensity (ScLsb2): ≤ 0
SPOT peptide array binding signal intensity (ScLsb3): 118
SPOT peptide array binding signal intensity (ScLsb4): 2
SPOT peptide array binding signal intensity (ScMyo3): 1370
SPOT peptide array binding signal intensity (ScMyo5): 569
SPOT peptide array binding signal intensity (ScNbp2): 12
SPOT peptide array binding signal intensity (ScPex13): ≤ 0
SPOT peptide array binding signal intensity (ScRvs167): 1.83
SPOT peptide array binding signal intensity (ScSho1): ≤ 0
SPOT peptide array binding signal intensity (ScSla1-D1-D2): ≤ 0
SPOT peptide array binding signal intensity (ScSla1-D3): ≤ 0
SPOT peptide array binding signal intensity (SpAbp1-D1): ≤ 0
SPOT peptide array binding signal intensity (SpBbc1): 1.25
SPOT peptide array binding signal intensity (SpBzz1-D1): 37
SPOT peptide array binding signal intensity (SpBzz1-D2): 0.25
SPOT peptide array binding signal intensity (SpCyk3): ≤ 0
SPOT peptide array binding signal intensity (SpHof1): ≤ 0
SPOT peptide array binding signal intensity (SpHof1-2): ≤ 0
SPOT peptide array binding signal intensity (SpHof1-3): ≤ 0
SPOT peptide array binding signal intensity (SpHse1): 8
SPOT peptide array binding signal intensity (SpLsb1): 1
SPOT peptide array binding signal intensity (SpLsb4): 90.5
SPOT peptide array binding signal intensity (SpMyo1): 1920
SPOT peptide array binding signal intensity (SpNbp2): 1
SPOT peptide array binding signal intensity (SpPex13): ≤ 0
SPOT peptide array binding signal intensity (SpRvs167): ≤ 0
SPOT peptide array binding signal intensity (SpSla1-D1-D2): ≤ 0
SPOT peptide array binding signal intensity (SpSla1-D3): 1
